Screening results (PubChem)
Hits are enriched below; roughly 21% of the tested compounds scored in any of these assays.
NS1 inh – inhibitors of influenza NS1 protein function | Potency, µM (highest dose often 46.1 µM), inactives show top-dose activity, positive = more growth | hit rate 0.4% among 270,000; calls by dose curve; further: potency means the concentration at half of the fitted maximal effect; actives are rising curves; nearly all actives have a fitted effect of over 50% in size
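Read-out: OD600 growth recovery of NS1-expressing budding yeast. Cells grown overnight at 30C in -URA glucose medium, washed, resuspended and diluted 1:100 in 2% galactose assay medium, pH 6.0. Same strain lacking NS1 served as positive control.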
Pf growth 96h – inhibits malaria parasite growth, 96 h | P. falciparum luciferase reporter growth, 96 h | Potency, µM (top dose mostly 28.7 µM), for inactives: top-dose activity change, negative = inhibition, usual class: inhibitors | hit rate 6.9% among 320,000 | AID 504834; further: potency means the concentration at half of the fitted maximal effect; on the % scale 0 is the no-effect control and ±100 the full control effect
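Parasite growth measured via integrated firefly luciferase reporter in P. falciparum. Infected erythrocytes at 2% hematocrit, 0.05% parasitemia final were treated 96 hours at 37 C under 5% CO2, and luminescence was read.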
Shiga toxin inh – inhibitors of Shiga toxin in Vero cells | Vero cells, Shiga toxin protein synthesis inhibition reporter | inhibition, % at 38.7 µM | hit rate 9.2% among 290,000 | AID 2315; in the data active means inhibition mostly above about 28%, no sharp cut-off; inactive means mostly below about 43%; further: 0% is about no effect
Cycloheximide cs – counter-screen hit for Shiga toxin inhibitors, cycloheximide. max response, %. AID 2314. hit rate 12% among 300,000. cell reporter, cycloheximide protein synthesis inhibition counterscreen; in the data active means max response mostly above about 13%, no sharp cut-off; inactive means mostly below about 14%; further: read at 38.3 µM for the half of the compounds with a filed dose; 0% is about no effect
Pf growth 48h – P. falciparum growth inhibition at 48 hours (one generation); P. falciparum luciferase growth in erythrocytes, 48 h; Potency, µM (series often up to 28.7 µM), inactives show at the highest dose activity change, negative = inhibition, actives largely listed as inhibitors; hit rate 5.9% among 310,000; AID 504832; further: potency means the concentration at half of the fitted maximal effect; on the % scale 0 is the no-effect control and ±100 the full control effect
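Compounds are pin-transferred into medium, infected erythrocytes (2% hematocrit, 0.1% parasitemia final) are added, and plates sit one parasite generation at 37 C in 5% CO2. Detection reagent is then added and luminescence measured.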
Starred values were filed as active, the others as inactive; i = inactive; ? = inconclusive; · = no result shown; [ ] = another dose, or the depositor's remark. Unless noted, the call rests on the fitted dose curve; in most records, active means well fitted inhibition curve with a large enough effect; inconclusive means small, poorly fitted or top-dose-only effect, or another doubt; inactive means no such curve, though single readings can be large or run the other way.

SMILES	NS1 inh	Pf growth 96h	Shiga toxin inh	Cycloheximide cs	Pf growth 48h
Cc1nc2ccc(Br)cn2c1C(=O)N/N=C\c1ccccc1Cl	-7%	3.3µM*	·	-1	70%
OCCSc1ncnc2c1oc1ccccc12	-12%	?	63*	22*	7%
O=C(N/N=C/c1cccc([N+](=O)[O-])c1)C1CC(=O)N(c2ccc(F)cc2)C1 (stereo not given)	-2%	20%	-4	-3	6%
CN(Cc1cccs1)C(=O)CCCc1c[nH]c2ccccc12	-19%	77%	73*	46*	42%
Nc1nc2ncc(-c3ccsc3)c(N)n2n1	·	1%	-11	-3	6%
S=C(NCCc1ccccc1)Nc1ccc(Br)cn1	-3%	8.3µM*	25	1	-2%
Cc1ccc(C2CC(=O)Oc3cc(C)c(Br)c(C)c32)cc1 (stereo not given)	·	·	i	6	·
CC(C)C(NC(=O)CSc1ccc(Cl)cc1)C(C)C	-15%	?	-3	-9	·
COc1ccc(-c2n[nH]c3c2C(c2ccc(OC)c(OC)c2)N(c2ccccc2)C3=O)cc1 (stereo not given)	16%	0.12µM*	-12	-2	·
O=S(=O)(Nc1nc2ccccc2nc1NCc1ccco1)c1ccc(F)cc1	2%	12%	-8	-1	5%
C#CCOCCOCCOCCNc1nc(N2CCN(C(=O)Cn3cc(CCCCN)nn3)CC2)nc(N2CCN(C(=O)Cn3cc(CC(C)O)nn3)CC2)n1 (stereo not given)	11%	-18%	-11	-3	11%
O=C(Nc1nc(=O)c2ccccc2s1)c1ccccc1	8%	-1%[5.75 µM]	95*	46*	16%
Cn1c(-c2ccc(-c3ccccc3)cc2)c[nH]c1=S	-47%	?	69*	31*	5.2µM*
COc1ccc(S(=O)(=O)N2CCC(C(=O)N[C@@H](C)C(=O)NCc3ccncc3)CC2)cc1	-6%	?	-6	-2	5%
COc1ccc(CNC(=O)CN(Cc2ccc(OC)cc2)C(=O)CCC(=O)Nc2nccs2)cc1	2%	-5%	-1	-4	6%
Cc1ccsc1C(=O)NNC(=O)C1CCCCC1C(=O)O (stereo not given)	8%	107%	65*	31*	330%
N#C/C(=C\c1ccc[nH]1)C(=O)NCC1CCCO1 (stereo not given)	-4%	99%	38	25*	92%
Cc1cc(Nc2ccc(F)c(Cl)c2)n2nc(C)nc2n1	-49%	10%	-13	-6	3.3µM*
Cc1cccc(NC(=O)/C=C/c2ccc([N+](=O)[O-])s2)c1	6%	2.6µM*	21	1	?
Cc1cc(C)nc(N2CCCC(C(=O)Nc3ccc4nc(C)c(C)nc4c3)C2)n1 (stereo not given)	-54%	·	-11	-4	12µM*
O[C@H]1[C@H]2[C@H](O)CCCN2C[C@H]1O	·	9.5µM*	·	·	-5%
C=C(C)COc1cc2oc(=O)c(CC(=O)N3C[C@H]4C[C@@H](C3)c3cccc(=O)n3C4)c(C)c2cc1Cl	11%	10µM*	-9	-2	-17%
COc1ccccc1Oc1ccc(S(=O)(=O)NCc2ccccn2)cc1	-12%	10µM*	23	3	2%
COc1cccc(/C=N/NC(=O)c2ccccc2NC(=O)c2ccco2)c1OC	-7%	28%	38	12	4%
S=C(NCCc1ccccc1)NCCc1ccccc1	-38%	8%	57*	51*	58%
SMILES	NS1 inh	Pf growth 96h	Shiga toxin inh	Cycloheximide cs	Pf growth 48h
CC(=O)Nc1ccc2c(c1)C(=O)c1ccccc1C2=O	-71%	·	84*	51*	284%
COc1ccc(S(=O)(=O)N(CC(=O)N2CCN(c3ccccc3)CC2)c2ccccc2)cc1	7%	?	6	1	·
CCOc1cc(C(=O)Oc2cc(C)[nH]c(=O)c2[N+](=O)[O-])cc(OCC)c1OCC	-1%	?	23	-2	-19%
COc1ccc(C2(C)NC(=O)N(Cc3cc(Cl)cc4c3OCOC4)C2=O)cc1OC (stereo not given)	-2%	?	-16	-2	?
COC(CNC(=O)Cn1nc(Cc2ccncc2)c2ccccc2c1=O)OC	0%	31%	-5	-3	?
COc1ccc(S(=O)(=O)N2CCC(C(=O)Nc3ccccc3N3CCCCC3)CC2)cc1OC	10%	8.3µM*	-2	3	0%
COc1cc(OC)cc(C(=O)N[C@H](C(=O)Nc2nnc(C3CC3)s2)C(C)C)c1	·	-1%	18	-2	-6%
COc1ccc(C)cc1Nc1ccc(C(=O)O)cc1[N+](=O)[O-]	·	46%	-8	0	-4%
O=C(NCCc1ccccc1)c1ccc(-c2ccccc2C(F)(F)F)o1	-43%	-6%	-9	1	21%
COc1ccccc1NS(=O)(=O)c1ccc2c(c1)NC(=O)C(C)S2 (stereo not given)	12%	78%	14	23*	?
COC(=O)c1ccc(CSc2nc(N)cc(N)n2)cc1	-60%	-5%	53*	36*	91%
O=C(c1ccc2ccccc2n1)N1CCN(Cc2c(F)cccc2Cl)CC1	-28%	1%	5	-4	5%
Cc1ccc(S(=O)(=O)NCC(C)NS(=O)(=O)c2ccc(C)cc2)cc1 (stereo not given)	-1%[9.22 µM]	2%	-9	-2	4%
O=C(CSCc1ccc(Br)cc1)NCCc1ccccc1	-52%	5%	2	-3	-14%
COc1ccc(CCNC(=O)CNC(=O)c2nn(-c3ccc(OC)c(OC)c3)c(=O)c3ccccc23)cc1OC	-17%	60%	-4	-2	9.3µM*
Cc1nnc(SCc2ccccc2CSc2nnc(C)s2)s1	·	61%	-10	49*	-3%
COc1cc(/C=N/Nc2nc3ccccc3o2)cc(OC)c1O	-79%	·	42	25	7%
CCCC(=O)Nc1ccc(NC(=O)c2cccc(OC)c2)nc1	-7%	?	119*	33*	100%
CCN1CCN(c2ccc(S(=O)(=O)N3CCCCC3)cc2NC(=O)c2ccccc2)CC1	·	-13%	·	·	?
O=C(NC(=O)c1ccc(F)cc1F)Nc1ccc(Cl)cc1	-5%	165%	21	8	5.2µM*
CCCCCCOc1ccc(N2C(=O)CC(N3CCN(CCN=CC4C(=O)CC(C)(C)CC4=O)CC3)C2=O)cc1 (stereo not given)	·	-3%	-10	-6	-5%
COc1cccc(C(c2c(NC(=O)c3ccccc3)sc(C)c2C)N2CCN(C)CC2)c1 (stereo not given)	5%	?	-7	-5	12µM*
N=c1c2c(-c3ccccc3)c(-c3ccccc3)n(Cc3ccco3)c2ncn1Cc1ccccc1	1%	2.6µM*	12	3	·
CC1(NC(=O)NCc2ccccc2)CCS(=O)(=O)C1 (stereo not given)	-1%	?	-4	-3	17%
S=C(NCCc1ccccc1)N/N=C/c1ccc(Cl)cc1	2%	47%	14	11	17%
CC(=O)Nc1ccc(C(=O)NCCCOC(C)C)cc1	-4%	57%	4	1	-1%
C#CC[N+]1(CC#Cc2cccc(C)c2)CCCCC1	·	-12%	18	-3	1.5µM*
